Assay outcomes deposited in PubChem BioAssay by The Scripps Research Institute Molecular Screening Center.
MITF inh = human MITF inhibition, primary screen | O75030 | AlphaScreen MITF homodimerization, bead proximity signal | inhibition, % at 2.6 µM | hit rate 0.91% among 650,000; in the data active = inhibition above about 50%;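 note: 0% = vehicle wells with protein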
FBW7 act = activators of human E3 ligase FBW7 | Q969H0 | AlphaScreen FBW7–phospho-cyclin E peptide binding, activator screen | normalized activity (activation), % at 26.1 µM | hit rate 0.13% among 650,000 | AID 1259310; in the data active = normalized activity above about 1.9%;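 note: purified mutant Fbw7 with reduced substrate affinity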
GPR151 ag = activates the human receptor GPR151; PathHunter beta-arrestin GPR151 cells, luminescence; activation, % at 11.2 µM; hit rate 1% among 650,000; in the data active = activation above about 4.9%;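 note: 0% = median of compound wells and 100% = cells with positive control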
Target sequence (Q8TDV0 whole entry, looked up): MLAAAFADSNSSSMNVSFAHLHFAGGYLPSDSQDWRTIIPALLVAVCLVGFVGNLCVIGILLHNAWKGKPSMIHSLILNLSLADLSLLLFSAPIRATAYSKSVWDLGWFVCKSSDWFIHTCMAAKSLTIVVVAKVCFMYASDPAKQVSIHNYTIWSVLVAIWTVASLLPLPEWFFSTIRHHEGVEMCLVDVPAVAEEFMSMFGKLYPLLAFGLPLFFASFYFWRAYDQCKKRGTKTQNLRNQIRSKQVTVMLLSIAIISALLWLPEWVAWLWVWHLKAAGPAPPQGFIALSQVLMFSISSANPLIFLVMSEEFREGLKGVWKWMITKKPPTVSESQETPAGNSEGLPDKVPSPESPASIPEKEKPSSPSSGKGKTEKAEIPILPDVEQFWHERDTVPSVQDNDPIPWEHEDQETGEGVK
TEAD-YAP block = TEAD-YAP interaction inhibition; HEK-TIYL cells, TEAD-Gal4/YAP UAS-luciferase luminescence; inhibition, % at 9.12 µM; hit rate 1.4% among 640,000; in the data active = inhibition above about 32%;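 note: 0% = median of test compound wells and 100% = reference inhibitor wells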
An asterisk follows results filed as active; . = not tested or not shown; ! = repeats disagree. This is a sample that favours compounds with a hit; in the whole collection about 3.5% have one here.

SMILES	MITF inh	FBW7 act	GPR151 ag	TEAD-YAP block
O=C(Nc1cccc(N2CCC(NCc3ccco3)CC2)c1)c1ccncc1	1	0	0	-2
CCCn1c(NC(=O)c2cccc(S(=O)(=O)N(C)C(C)C)c2)nc2ccccc21	13	0	3	34*
Cc1cccc(NC2=NC(=S)N(c3ccc(I)cc3)C23CCCCC3)c1	4	0	5	0
Cn1c(=O)cc(OCCCC(=O)Nc2ccc(Cl)cn2)c2ccccc21	5	0	0	43*
CCOc1ccccc1NC(=O)/C=C/c1ccc(OC)cc1	0	0	-1	10
COc1ccc(-c2cc(-c3c(O)ccc4ccccc34)[nH]n2)cc1	4	0	2	89*
Cn1ccnc1C1CCCCN1C(=O)CCc1nnc(CCCc2ccccc2)o1 (stereo not given)	13	0	0	-49
CCCc1ccc(C(=O)Nc2cnc3ccccc3c2)cc1	12	0	-5	70*
O=C(NC1CC1)c1ccc(-c2nc(C(=O)Nc3ccc(Oc4ccccc4)cc3)cs2)cc1	6	0	1	33*
CCOCCOC(=O)c1ccc(NC(=O)/C(C#N)=C/c2ccc(OC)cc2)cc1	4	0	-1	4
CC(C)NC(=O)N1CCC(c2nnc(C(C)C)o2)CC1	-9	0	-1	-4
COc1ccc(C2=CC(c3cc(OC)ccc3OC)n3ncnc3N2)cc1 (stereo not given)	0	0	-1	50*
CC(=O)/C=C/c1ccc(OCc2ccccc2)cc1	8	0	-5	44*
O=C(Cn1ccc(=NCc2ccccc2)cc1)c1ccc(I)cc1	-10	0	1	66*
O=C(Nc1ncc(Cc2ccc(F)cc2)s1)c1ccc(Br)cc1	9	0	-1	38*
O=C1c2cccc3c(Cl)ccc(c23)C(=O)N1O	1	0	-2	45*
CC(C)(C)OC(=O)N1CCc2c(cnn2-c2cccc(C(=O)Nc3ccc(N4CCOCC4)cc3)c2)C1	12	4.1*	-1	1
CCN1\C(=C/C=C(C)/C=C/c2sc3ccccc3[n+]2CC)Sc2ccccc21	-24	11*	2	66*
CCN(CC)c1ccc(/C=C2/C(=O)NC(=S)N(Cc3ccco3)C2=O)cc1	75*	0	0	3
Cc1cc(NC(=O)c2ccc3c(c2)OCCO3)no1	8	1	-6	79*
Cc1cc(C)cc(NC(=O)c2cnc3ccc(C)cn3c2=O)c1	-3	0	-1	6
Oc1ccc(CCNc2nc(NCCN3CCOCC3)nc3c2ncn3-c2ccccc2)cc1	7	0	-2	37*
CC1=C(C(=O)OCC2CCCO2)C(c2ccc3c(c2)OCO3)NC(=O)N1 (stereo not given)	0	0	0	7
O=C(Nc1ccc2c(c1)CN(C(=O)C#Cc1ccccc1)CC2)C1CCCO1 (stereo not given)	5	0	0	61*
CC1(C)CC2CC(C)(CN2CC(O)COc2ccccc2F)C1 (stereo not given)	32	0	2	2
SMILES	MITF inh	FBW7 act	GPR151 ag	TEAD-YAP block
Cc1ccc2c(CN3C(=O)NC4(CCCc5sccc54)C3=O)cc(=O)oc2c1 (stereo not given)	5	0	2	1
O=C(NC1CCCCC1)c1ccc(NC(=O)c2ncn[nH]2)cc1	2	0	1	-14
CCCCCCCCCCCCCCCCCCCCCC(=O)NCCO	1	.	3	.
Cc1oc2cc(O)cc(O)c2c(=O)c1-c1ccc2c(c1)OCCCO2	7	0	0	43*
COc1ccc(CCNC(=O)c2sc3ncnc(N4CCN(c5ccccc5F)CC4)c3c2C)cc1OC	0	0	-2	-3
Cn1cc(-c2ccc3cnc(Nc4ccc(-c5ccc(N6CCOCC6)nc5)cc4)nc3c2Cl)cn1	2	0	0	18
O=C(COC(=O)c1cc([N+](=O)[O-])ccc1NCCO)Nc1ccc(F)cc1	-38	0	1	11
CCCN1C(=O)/C(=C2/C(=O)N(C)c3ccccc32)SC1=S	3	0	0	6
Cc1sc(NC(=O)c2ccco2)c(C(c2cccnc2)N2CCN(c3ccccc3F)CC2)c1C (stereo not given)	-14	0	0	37*
CCc1nn2cc(-c3ccc(F)cc3)nc2s1	9	0	-10	40*
Cc1cc(C)c(OCCCCN2CCNCC2)c(C)c1	0	0	0	-4
c1ccc(N2CCN(Cc3nnnn3Cc3cccs3)CC2)cc1	-1	0	1	-2
